# High-throughput results as filed in PubChem.
# In the library only some 0.41% were active in any assay of this set; here they are far more common.
# N370S GC – qHTS Assay for Inhibitors and Activators of N370S glucocerebrosidase as a Potential Chaperone Treatment of Gaucher Disease. Lysosomal acid glucosylceramidase (Homo sapiens), P04062. N370S GC spleen homogenate, 4MU-glucoside fluorescence. Potency, µM (top dose mostly 59.4 µM), for inactives: at the highest dose activity change, negative = inhibition, most hits filed as inhibitors. 330,000 tested, 0.092% active. AID 2101, 2009;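 note: 0% = full enzyme activity and -100% = no enzyme basal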
# aGlu spleen mod – qHTS Assay for Inhibitors and Activators of Human alpha-Glucosidase From Spleen Homogenate; Lysosomal alpha-glucosidase (Homo sapiens), P10253; 240,000 tested, 0.006% active; Potency, µM (highest dose often 79.9 µM), for inactives: top-dose activity change, negative = inhibition, most hits filed as inhibitors; AID 2112, 2009; human spleen homogenate, 4-MU-alpha-glucoside fluorescence;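 note: 0% = enzyme with vehicle and -100% = no enzyme basal signal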
#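 Enzyme source: human spleen homogenate, 1 ug/well. Buffer 50 mM citric acid/K phosphate pH 5.0, 0.01% Tween-20. 4-MU-alpha-glucoside 1 mM; 37 C x 40 min; NaOH/glycine stop; fluorescence.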
# Lamin A splicing – qHTS Assay for Modulators of Lamin A Splicing. 200,000 tested, 0.01% active. Potency, µM (top dose mostly 46.1 µM), for inactives: at the top dose ratio change, negative = inhibition, actives largely listed as inhibitors. AID 1487, 2009. HeLa LMNA splicing GFP/RFP minigene ratio, 48 h; active = well fitted inhibition curve with a large enough effect in the signal ratio, with a control signal flat, not every such curve was filed as active; inconclusive = small, poorly fitted or top-dose-only effect, or effect the other way, or a change in a side signal; the % refers to the signal ratio
#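 S3 HeLa stable clones carrying a lamin A-EGFP splicing minigene plus DsRed2 were seeded at 600 cells/well in Opti-MEM with 2% FBS, pin-dosed and incubated 48 h at 37°C. Acumen cytometry (488 nm) gave the GFP/RFP total-intensity ratio.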
# GAA inhib – qHTS Assay for Inhibitors of Human alpha-Glucosidase as a Potential Chaperone Treatment of Pompe Disease | Lysosomal alpha-glucosidase (Homo sapiens), P10253 | 200,000 tested, 0.005% active | purified human GAA, 4-MU-alpha-glucoside fluorescence | AID 1466, 2008 | Potency, µM (doses to about 76.9 µM), for the others: at the highest dose activity change, negative = inhibition, actives largely listed as inhibitors;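 note: plate controls were uninhibited enzyme wells for no effect and no-enzyme background for full effect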
#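 qHTS format, compound range up to 77 uM. Human lysosomal enzyme at 4 nM, 400 uM 4-MU glucoside substrate, pH 5.0, 20 min room temperature; fluorescence after alkaline stop gives activity normalized to controls.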
# GAA glycogen mod – qHTS Assay for Inhibitors and Activators of Human alpha-Glucosidase Cleavage of Glycogen | Lysosomal alpha-glucosidase (Homo sapiens), P10253 | recombinant GAA, glycogen substrate, Amplex Red glucose oxidase fluorescence | Potency, µM (series often up to 76.4 µM), for inactives: at the highest dose activity change, negative = inhibition, actives largely listed as inhibitors | 300,000 tested, 0.38% active | AID 2100, 2009;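 note: 0% = full enzyme reaction and -100% = no-enzyme basal signal; the screen sought inhibitors and activators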
#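 Recombinant human alpha-glucosidase (4 nM final) hydrolysed bovine liver glycogen (30 ug) for 40 min at 37 C in pH 5.0 citrate/phosphate with 0.01% Tween-20. Released glucose detected by glucose oxidase/Amplex Red, Ex 573/Em 610 nm. Compounds up to 77 uM; AC50 from Hill fits.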
# Starred values were filed as active, the others as inactive; ? = inconclusive; · = no result shown; [ ] = another dose, or the depositor's remark. Unless noted, calls come from the whole dose curve; as a rule, active = well fitted curve in the direction sought with a large enough effect; inconclusive = small, poorly fitted or top-dose-only effect, or another doubt; inactive = no such curve, though single readings can be large; an effect the other way counts as inactive or inconclusive. Unless noted, % is set by controls: 0 for no effect and ±100 for the full control effect; potency is the fitted concentration of half-maximal effect.
SMILES,N370S GC,aGlu spleen mod,Lamin A splicing,GAA inhib,GAA glycogen mod
CC(C)(Oc1ccc(Cl)cc1)C(=O)Nc1nc2ccc(S(C)(=O)=O)cc2s1,·,·,·,·,-11%[76.3 µM]
CCOC(=O)Cn1cnc2c(nnn2-c2ccc(F)cc2)c1=O,-2%,·,·,·,50µM*
Cc1cc(OC(C)C(=O)NC(Cc2c[nH]c3ccc(O)cc23)C(=O)O)c2c(C)c(C)c(=O)oc2c1 (centres undefined),0%,·,·,·,?
Oc1ccccc1Nc1nc(NCC2CCCO2)c2ccccc2n1 (centres undefined),?,1%,?,?,8.8µM*
O=S(=O)(Nc1ccccc1O)c1ccc(Cl)nc1,6%,-3%,·,·,20µM*
C=CCn1cc(/C=N/Nc2nc3ccccc3[nH]2)c2ccccc21,?,-5%,?,-8%,28µM*
CN(C(=O)N1CCN(S(=O)(=O)c2ccccc2)CC1)c1ccccc1,·,-1%,·,35µM*,-15%
Cc1ccc(C)c(N2CCN(S(=O)(=O)c3ccc4[nH]c(=O)c(=O)[nH]c4c3)CC2)c1,13µM*,-13%,16%,-9%,-1%
CCCC[C@H](NC(=O)[C@H](CC(C)C)NC(=O)[C@@H](Cc1c[nH]c2ccccc12)NC(=O)[C@H](Cc1ccccc1)NC(=O)[C@@H](Cc1c[nH]c2ccccc12)NC(=O)[C@H](CC(N)=O)NC(=O)[C@@H](Cc1c(Cl)cccc1Cl)NC(=O)[C@@H]1CCCN1C(=O)[C@H](Cc1ccccn1)NC(=O)[C@@H]1CCCN1C(=O)[C@H](N)CCCCNC(=O)c1cccnc1)C(N)=O,-3%,8%,·,·,·
O=C(CCOc1ccccc1)N1CCN(c2ccc(O)cc2)CC1,12%,4%,·,·,6.3µM*
CN1CCc2cccc3c2[C@H]1Cc1ccc(O)c(O)c1-3,-10%,6%,?,2%[15.4 µM],7.9µM*
COc1ccc(NC(=O)NS(=O)(=O)c2ccc(C)cc2)c(OC)c1,12%,10%,8%,0%,25µM*
COC(=O)c1[nH]c2cc(OC)ccc2c1N,-11%,7%,3%,4%,35µM*
CC(C)(C)C(=O)/C=C/Nc1ccccc1O,-12%,0%,?,2%,14µM*
N#Cc1c(/N=C/C=C/c2ccccc2)sc2c1CCCC2,0%,-20%,6%,2%,12µM*
O=C1NN(c2cccc(Br)c2)C(=O)/C1=C\c1ccc(O)cc1,-6%,·,·,·,1%
Cc1cccc(CNc2ncncc2-c2ccc(C(=O)N(C)C)cc2)c1,-10%,1%,-10%,·,·
Cc1ccc(-c2nc3cnccn3c2Nc2c(C)cccc2C)o1,11%,0%,?,-11%[15.4 µM],3.5µM*
CC(C)=CCC/C(C)=C\COc1c2ccoc2cc2oc(=O)ccc12,?,0%,·,·,·
CCCN(CCC)C(=O)c1c[nH]c2ccc(S(=O)(=O)N(C)c3ccc(Cl)cc3)cc2c1=O,·,·,-8%[46 µM],·,·
O=C(O)c1ccc(O)cc1,-1%,0%,·,·,·
Cc1ccc2nc(-c3ccc(N4C(=O)CC(N5CCN(CCO)CC5)C4=O)cc3)sc2c1 (centres undefined),18µM*,3%,0%,-2%,-5%
CC(=O)Nc1ccc(Nc2nc(-c3sc(NC(C)=O)nc3C)cs2)cc1,-24%,·,·,·,-2%[76.3 µM]
COc1oc(=O)c2cc(N)ccc2c1Cl,-2%,4%,·,·,·
Nc1ccc(C2=Nc3cccc4cccc(c34)N2)cc1,16%,-1%,?,6%,-23%
SMILES,N370S GC,aGlu spleen mod,Lamin A splicing,GAA inhib,GAA glycogen mod
Cc1c(N=CC=Nc2c(C)n(C)n(-c3ccccc3)c2=O)c(=O)n(-c2ccccc2)n1C,7%,-3%,0%,1%,-25%
CC(=O)NNC(=O)c1cc2sccc2s1,10%,1%,·,?,-15%
CC(C)(C)c1cc(C(=S)N2CCN(CCO)CC2)cc(C(C)(C)C)c1O,18µM*,-15%,22%,-2%,-2%
CC(=O)OCOC(c1ccc2ccccc2c1)P(=O)(OCOC(C)=O)OCOC(C)=O (centres undefined),6%,-4%,·,·,·
Cc1nc2ncccn2c1-c1csc(Nc2ccc(O)cc2)n1,-2%,0%,-4%[46 µM],-4%,22µM*
COc1ccc(S(=O)(=O)Nc2cc3c(cc2NCc2ccccc2)n(C)c(=O)n3C)cc1,·,·,·,·,10µM*
Cc1ccsc1C=Nc1c(C)n(C)n(-c2ccccc2)c1=O,4%,2%,-4%,6%,3.1µM*
Cc1[nH]n(C(C)(C)C)c(=O)c1Sc1ccccc1,4%,-1%,20%,1%,16µM*
C#CCn1c(=O)c2c(nc(/C=C/c3cccc(OC)c3)n2C)n(CCCOP(=O)(O)O)c1=O,5%,11%,·,·,·
COc1ccc(OC)c(Nc2nc(=O)c3cccnc3s2)c1,4%,2%,·,?,28µM*
CCN(CC)c1cc(Cl)c2nonc2c1N,2%,-2%,·,·,?
Cc1cccc(CNc2ccnc(-c3ccccc3C(F)(F)F)n2)c1,14µM*,-12%,?,·,·
COc1ccc(-c2nc3ncccn3c2Nc2ccccc2)cc1,-6%,4%,5%[46 µM],-4%,?
CC(=O)/C(=N/Nc1cccc(C)c1)N1CCOCC1,5%,-2%,?,0%,18µM*
O=C(CSc1ncc(C(F)(F)F)cc1Cl)N1CCN(S(=O)(=O)c2ccccc2)CC1,·,-30%,?,35µM*,?
CC(=O)N1CCN(c2ccc(NCc3cccc4ccccc34)cc2)CC1,?,·,·,·,-16%[15.3 µM]
O=C(Nc1ccc(OCC(=O)N2CCN(S(=O)(=O)c3ccccc3)CC2)cc1)c1ccco1,·,?,-18%,28µM*,-24%
Cc1ccc(S(=O)(=O)Nc2nc(C)c(C(=O)NN)s2)cc1,20%,6%,·,·,32µM*
Fc1ccc(CNc2ccc(N3CCN(Cc4ccccc4)CC3)cc2)cc1,-3%,·,·,·,8.9µM*
CCNC(=S)NNc1nncc2ccccc12,3%,-2%,-3%[9.22 µM],2%,?
CC(C)NC(=O)CSc1cn(CC(=O)N2CCCCCC2)c2ccccc12,·,·,·,·,13%[76.3 µM]
CC[C@H](C)[C@H](NC(=O)[C@H](CC(=O)O)NC(=O)[C@H](CC(C)C)NC(=O)[C@H](Cc1cnc[nH]1)NC(=O)[C@H](C)NC(=O)[C@H](Cc1ccccc1)NC(=O)[C@H](Cc1ccc(O)cc1)NC(=O)[C@@H](NC(=O)[C@H](C)NC(=O)[C@H](CCC(=O)O)NC(=O)[C@H](CCCCN)NC(=O)[C@H](CC(=O)O)NC(=O)[C@H](CCSC)NC(=O)[C@H](CC(C)C)NC(C)=O)C(C)C)C(=O)N[C@H](C(=O)N[C@@H](Cc1c[nH]c2ccccc12)C(=O)O)[C@@H](C)CC,-5%,-13%,·,·,·
CCC1CC=CC2C1C(=O)N(Cc1ccccc1)C2c1ccoc1 (centres undefined),-10%,7%,·,·,·
COc1ccc(CNC(=O)c2cc3c(-c4ccccc4F)nn(C)c3s2)cc1,·,·,·,·,7%[76.3 µM]
COc1cc(CNc2ccc3c(c2)CCC3)cc(OC)c1O,2%,-17%,-15%,5%,25µM*
Oc1c(Cl)cc(Cl)c2c1NCCC2,-5%,5%,-20%,3%,14µM*
Cc1cccc(CNC(=O)CCCN2C(=O)c3cccnc3Oc3ccccc32)c1,·,·,9%[46 µM],·,13%[76.3 µM]
Oc1ccc(N2CCN(c3ncnc4sc5c(c34)CCC5)CC2)cc1,-18%,-4%,?,0%,14µM*
Cc1ccc2sc(N(CCCN(C)C)C(=O)c3ccc(S(=O)(=O)N(C)C4CCCCC4)cc3)nc2c1C,20µM*,·,·,·,·
